Drawing on PubChem BioAssay (NCI), this text covers growth for 24 compounds.

Compounds without any hit were thinned out: in the full panel of roughly 83,000, 20% have a hit.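 Percent growth is the endpoint: 0 to 100 indicates growth inhibition (40 means 60% inhibition), 0 means no net growth, and negative values indicate cell death.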 A number with no mark means an inactive call. Activity calls are given as the source filed them. How the source made its calls: active means growth percent below 10; inactive means the rest.

The assay has as its system SK-MEL-28 melanoma. As to the kind of experiment: NCI-60 one-dose screen, 48 h (100 = growth as untreated, 0 = no growth, -100 = all killed). As to conditions: 10 µM unless noted.
Take `Nc1nc2c(c(=O)[nH]1)C1(C(=O)Nc3ccccc31)c1c(nc(N)[nH]c1=O)N2`: the growth is 112%.
To `C=C1CC[C@@H]2[C@](C)(COC(C)=O)[C@H](OC(C)=O)CC[C@@]2(C)[C@@H]1CC(NCc1ccccc1)C1=CCOC1=O` (some centres undefined) belongs 68.6%; to `CCN(CC)c1ccc(/C=C/C(=O)c2cccc(NS(C)(=O)=O)c2)cc1`, 72.5%; to `COc1cc(-c2nnc(-c3nc(-c4cc(OC)c(OC)c(OC)c4)n4ccccc34)o2)ccc1N`, 97.8%.
For the compound `CCSc1nc(Nc2ccc(S(=O)(=O)Nc3ccon3)cc2)c(C#N)c(-c2cccc(Br)c2)n1`, the growth was 103%.
As for `Cc1ccc(C2=NNC(c3sc(Cl)nc3Cl)C2)cc1` (centres undefined), the figure is 102%; as for `COc1cc(/C=C\C(C)=N\Nc2ccccc2)ccc1O`, 120%.
Consider `CC(=O)Nc1c(Cl)cc2c(c1Cl)Cc1cc([N+](=O)[O-])ccc1-2`, for which the growth was 102%.
On to `CCOC(=O)C(Br)=P(c1ccccc1)(c1ccccc1)c1ccccc1`, for which the growth was 107%.
For the compound `Cc1[nH]ccc2cc3nc4ccccc4c3cc12`, the growth was 54.5%.
To `COc1ccc(-c2cc(-c3nnc(SCC(=O)Nc4ccc(C(C)=O)cc4)n3-c3ccccc3)c3ccccc3n2)cc1OC` belongs 113%; to `CC(=O)N1N=C(c2ccc(Nc3nc(NCCO)nc(NCCO)n3)cc2)CC1c1ccc(Cl)cc1` (centres undefined), 104%; to `COc1ccccc1NC(=O)c1sc2nc3c(cc2c1N)C(=O)CCC3`, 59.1%.
As for `CC1(C)CC2(C)CC(=O)C1C(C(=O)O)C2C(=O)O` (centres undefined), the figure is 117%; as for `C(=C1c2ccccc2-c2ccccc21)c1ccncc1`, 68.8%.
To `COc1cccc(N2CCN(c3cccc(C)n3)CC2)c1` belongs 111%.
`Cc1ccc(NC(=O)c2sc3nc4c(cc3c2N)C(=O)CCC4)cc1`: the growth is 84.8%.
`Nc1ccc(Oc2c(F)c(F)c(Oc3ccc(N)cc3)c(F)c2F)cc1`: the growth is 115%.
As for `CN(C)CCC(=O)Nc1ccc(-n2cc(-c3cccc(NC(=S)Nc4cccc(-c5cn(-c6ccc(NC(=O)CCN(C)C)cc6)nn5)c4)c3)nn2)cc1`, the figure is 133%; as for `O=C1c2cc3c(cc2-c2c1c1ccc(Cl)cc1c(=O)n2CCCNCCO)OCO3`, -74% (active).
As to `O=C(CSc1nnc(-c2cc(-c3ccccc3)nc3ccccc23)o1)c1ccc(Br)cc1`, the growth was 113%.
To `O=c1ncc(-c2ccc(C(F)(F)F)cc2)c(NC2CCCCCC2)[nH]1` belongs 49.3%.
To `CCc1ccc(-c2nc(SCC(=O)NC3CCCCC3)n[nH]2)cc1` belongs 108%; to `COc1ccc(C(=O)/C=C/c2ccc(C)cc2)cc1OC`, 87.4%.
